# Measurements as given in publication PMC7862700, “An all-to-all approach to the identification of sequence-specific readers for epigenetic DNA modifications on cytosine”.
# Tests used:
# Assay in all cases: DAPPL (digital affinity profiling via proximity ligation, sequencing); 10 mM Tris-HCl pH 7.5, 50 mM NaCl, 1 mM DTT, 4% glycerol, room temperature, 30 min; GST-TFs on glutathione beads, 16-mer random dsDNA library, 0.1% formaldehyde crosslink after washing; high values mean tight binding
# Settings in all cases: protein: recombinant; tags: N-terminal GST; dsDNA, one strand shown
# [1] = target: T1, FLI1 (Homo sapiens, UniProt Q01543 1-452)
# T1 sequence: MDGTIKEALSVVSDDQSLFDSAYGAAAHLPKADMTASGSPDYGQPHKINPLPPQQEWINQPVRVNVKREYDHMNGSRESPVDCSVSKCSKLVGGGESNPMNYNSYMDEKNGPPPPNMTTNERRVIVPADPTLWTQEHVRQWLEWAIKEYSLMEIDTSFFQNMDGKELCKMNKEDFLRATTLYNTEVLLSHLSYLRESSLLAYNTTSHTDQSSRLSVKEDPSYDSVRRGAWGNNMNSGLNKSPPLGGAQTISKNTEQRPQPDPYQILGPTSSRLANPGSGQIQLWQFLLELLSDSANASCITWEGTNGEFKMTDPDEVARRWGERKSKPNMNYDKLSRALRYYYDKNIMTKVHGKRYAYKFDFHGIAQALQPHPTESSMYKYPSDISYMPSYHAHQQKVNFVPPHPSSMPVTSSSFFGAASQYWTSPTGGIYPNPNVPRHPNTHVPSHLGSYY
# Procedure, shortened: (§1)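 A tag-only sample was pooled with DNA-barcoded human transcription factors that had been expressed in yeast as GST fusions and captured on glutathione beads. The pools were incubated for 30 min at room temperature with 200 nmole of a random double-stranded 16-mer DNA library in Tris/NaCl/DTT/glycerol buffer, then washed, crosslinked with 0.1% formaldehyde, proximity-ligated (BsaI/T4 ligase, 1 h, 37 °C), PCR-amplified and sequenced on an Illumina NextSeq500. Binding signal is each hexamer's read frequency for a factor divided by its frequency for the tag-only sample.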
# [2] = target: T2, ELK1 (Homo sapiens, UniProt P19419 1-428)
# T2 sequence: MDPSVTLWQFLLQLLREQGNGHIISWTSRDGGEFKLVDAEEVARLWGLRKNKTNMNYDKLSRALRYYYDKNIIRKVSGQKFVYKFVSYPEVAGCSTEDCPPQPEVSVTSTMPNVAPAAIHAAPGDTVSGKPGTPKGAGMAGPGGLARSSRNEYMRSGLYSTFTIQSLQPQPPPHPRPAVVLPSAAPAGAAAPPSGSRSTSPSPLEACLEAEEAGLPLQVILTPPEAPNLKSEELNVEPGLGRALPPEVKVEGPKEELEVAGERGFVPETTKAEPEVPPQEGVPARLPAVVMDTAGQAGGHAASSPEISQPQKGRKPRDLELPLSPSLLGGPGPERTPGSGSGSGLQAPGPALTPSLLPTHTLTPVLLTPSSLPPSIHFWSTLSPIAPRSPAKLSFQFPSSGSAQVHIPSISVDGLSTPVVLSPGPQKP
# Procedure, shortened: as §1
# [3] = target: T3, GABPA (Homo sapiens, UniProt Q06546 1-454)
# T3 sequence: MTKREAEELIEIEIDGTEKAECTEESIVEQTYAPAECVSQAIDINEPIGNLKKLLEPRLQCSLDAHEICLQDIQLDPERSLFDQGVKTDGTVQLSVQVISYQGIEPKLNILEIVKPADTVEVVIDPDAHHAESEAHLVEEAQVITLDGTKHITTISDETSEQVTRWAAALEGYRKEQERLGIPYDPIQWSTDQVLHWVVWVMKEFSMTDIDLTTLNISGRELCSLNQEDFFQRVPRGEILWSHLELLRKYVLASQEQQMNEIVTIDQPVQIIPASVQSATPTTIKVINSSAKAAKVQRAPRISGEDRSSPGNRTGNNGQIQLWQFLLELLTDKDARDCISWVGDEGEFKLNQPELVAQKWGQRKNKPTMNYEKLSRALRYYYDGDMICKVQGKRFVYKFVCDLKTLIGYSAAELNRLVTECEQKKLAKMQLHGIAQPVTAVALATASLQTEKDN
# Procedure, shortened: as §1
# [4] = target: T4, ERG (Homo sapiens, UniProt P11308 1-479)
# T4 sequence: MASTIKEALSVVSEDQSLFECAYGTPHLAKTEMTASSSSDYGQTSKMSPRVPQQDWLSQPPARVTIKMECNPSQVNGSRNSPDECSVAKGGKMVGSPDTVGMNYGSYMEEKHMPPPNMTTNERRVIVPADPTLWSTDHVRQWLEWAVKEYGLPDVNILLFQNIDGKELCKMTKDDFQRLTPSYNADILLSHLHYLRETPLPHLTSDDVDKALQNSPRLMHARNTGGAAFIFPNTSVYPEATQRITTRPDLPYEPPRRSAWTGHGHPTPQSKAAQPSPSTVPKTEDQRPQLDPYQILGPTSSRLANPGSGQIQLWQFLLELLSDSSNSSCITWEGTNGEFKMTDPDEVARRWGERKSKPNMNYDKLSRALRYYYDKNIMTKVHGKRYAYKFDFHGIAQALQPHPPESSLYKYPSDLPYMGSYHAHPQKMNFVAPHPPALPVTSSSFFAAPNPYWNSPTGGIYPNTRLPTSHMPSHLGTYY
# Procedure, shortened: as §1
# [5] = target: ELF1 (Homo sapiens, UniProt P32519 1-619)
# Procedure, shortened: as §1
# [6] = target: T5, EHF (Homo sapiens, UniProt Q9NZC4 1-300)
# T5 sequence: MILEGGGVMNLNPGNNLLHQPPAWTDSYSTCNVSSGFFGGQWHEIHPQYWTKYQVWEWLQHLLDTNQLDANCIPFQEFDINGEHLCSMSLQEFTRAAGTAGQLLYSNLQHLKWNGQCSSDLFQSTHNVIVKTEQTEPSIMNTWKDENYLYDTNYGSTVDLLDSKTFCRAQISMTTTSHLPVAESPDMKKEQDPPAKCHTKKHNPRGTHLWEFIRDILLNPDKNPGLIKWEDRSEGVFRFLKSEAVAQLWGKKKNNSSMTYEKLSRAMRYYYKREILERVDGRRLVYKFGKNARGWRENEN
# Procedure, shortened: as §1
# [7] = target: SPI1 (Homo sapiens, UniProt P17947 1-270)
# Procedure, shortened: as §1
# [8] = target: SPIB (Homo sapiens, UniProt Q01892 1-262)
# Procedure, shortened: as §1
# [9] = target: T6, ELK3 (Homo sapiens, UniProt P41970 1-407)
# T6 sequence: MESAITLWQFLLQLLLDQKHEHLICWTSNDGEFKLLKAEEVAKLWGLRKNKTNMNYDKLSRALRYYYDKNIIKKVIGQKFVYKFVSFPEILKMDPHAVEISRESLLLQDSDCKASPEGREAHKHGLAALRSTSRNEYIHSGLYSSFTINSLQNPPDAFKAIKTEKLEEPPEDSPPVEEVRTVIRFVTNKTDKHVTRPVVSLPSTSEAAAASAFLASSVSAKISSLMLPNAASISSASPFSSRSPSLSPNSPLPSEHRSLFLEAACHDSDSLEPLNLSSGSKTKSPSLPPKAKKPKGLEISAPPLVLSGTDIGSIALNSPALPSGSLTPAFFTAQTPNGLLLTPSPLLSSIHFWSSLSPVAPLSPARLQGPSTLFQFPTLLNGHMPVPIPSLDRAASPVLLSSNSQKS
# Procedure, shortened: as §1
# SPIB, sequence (Q01892 whole entry): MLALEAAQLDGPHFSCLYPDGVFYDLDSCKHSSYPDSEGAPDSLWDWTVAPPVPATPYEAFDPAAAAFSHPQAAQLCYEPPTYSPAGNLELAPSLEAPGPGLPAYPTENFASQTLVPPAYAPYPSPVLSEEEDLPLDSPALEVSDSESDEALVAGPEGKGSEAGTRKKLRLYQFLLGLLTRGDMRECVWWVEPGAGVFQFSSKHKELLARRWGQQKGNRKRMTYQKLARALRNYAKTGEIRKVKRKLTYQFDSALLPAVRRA
# ELF1, sequence (P32519 whole entry): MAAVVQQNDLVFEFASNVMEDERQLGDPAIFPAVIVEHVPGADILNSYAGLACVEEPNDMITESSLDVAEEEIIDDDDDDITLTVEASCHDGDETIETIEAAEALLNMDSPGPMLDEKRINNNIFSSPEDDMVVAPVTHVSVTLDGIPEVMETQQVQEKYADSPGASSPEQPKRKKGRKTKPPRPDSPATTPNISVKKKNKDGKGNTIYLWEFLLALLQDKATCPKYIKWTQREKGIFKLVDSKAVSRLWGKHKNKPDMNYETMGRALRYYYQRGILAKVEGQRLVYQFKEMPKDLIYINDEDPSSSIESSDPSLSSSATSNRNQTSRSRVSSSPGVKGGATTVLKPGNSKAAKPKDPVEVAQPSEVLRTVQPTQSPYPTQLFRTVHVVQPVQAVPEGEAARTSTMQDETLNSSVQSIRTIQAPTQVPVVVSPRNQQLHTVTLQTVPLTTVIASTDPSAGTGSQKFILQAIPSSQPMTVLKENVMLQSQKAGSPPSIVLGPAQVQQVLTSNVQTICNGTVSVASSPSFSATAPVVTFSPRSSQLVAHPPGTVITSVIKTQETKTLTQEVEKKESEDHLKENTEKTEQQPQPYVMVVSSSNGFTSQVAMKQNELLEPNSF
sequence,measurement,setting,value
GGCTCT,binding signal,[1],"1.15 fold enrichment (6-mer frequency, TF over GST control)"
same,binding signal,[2],"1.23 fold enrichment (6-mer frequency, TF over GST control)"
same,binding signal,[3],"1.23 fold enrichment (6-mer frequency, TF over GST control)"
same,binding signal,[4],"1.26 fold enrichment (6-mer frequency, TF over GST control)"
same,binding signal,[5],"1.29 fold enrichment (6-mer frequency, TF over GST control)"
same,binding signal,[6],"1.27 fold enrichment (6-mer frequency, TF over GST control)"
same,binding signal,[7],"1.18 fold enrichment (6-mer frequency, TF over GST control)"
same,binding signal,[8],"1.26 fold enrichment (6-mer frequency, TF over GST control)"
same,binding signal,[9],"1.42 fold enrichment (6-mer frequency, TF over GST control)"
